Assay results reported in PubChem BioAssay (Tox21).
Records with an inconclusive call do not appear. Where a call stands in place of a potency, no number is given. Active and inactive are the calls of the source. Calls come from the whole dose curve; as a rule, active = well fitted cell-killing curve with a large enough effect in the repeat runs; inconclusive = weak or mixed curves; inactive = flat fitted curve, though single readings scatter. Residues, ends and D or L forms follow the SMILES beside them.

Assay: qHTS RealTime-Glo MT Cell Viability Assay in HepG2 cells - 32 hour (AID 1224877); note: nearly all actives have a fitted effect of over 55% in size
Conditions: RealTime-Glo luminescence; series mostly up to 76.8 µM
Description: U.S. Tox21 Program National Center for Advancing Translational Sciences [NCATS] NIH Chemical Genomics Center [NCGC] U.S. Environmental Protection Agency [EPA] National Institutes of Environmental Health Sciences [NIEHS] National Toxicology Program [NTP] U.S. Food and Drug Administration [FDA] Tox21 Assay Overview: Measure of cell viability is critical in the cell-base assay. Analysis of cell viability is necessary for the characterization of cell responses to cytotoxic drugs and environmental stress. A RealTime-Glo MT Cell Viability Assay to monitor cell viability in real time of continues cell culture during 40 hours of compound treatment was used to screen Tox21 10K library compounds in HepG2 cells. The RealTime-Glo MT Cell Viability Assay is a nonlytic, homogeneous, bioluminescent method to measure cell viability in real time using a simple, plate-based method. The assay involves adding NanoLuc luciferase and a cell-permeant prosubstrate to cells in culture. Viable cells reduce the proprietary prosubstrate to generate a substrate for NanoLuc luciferase. This substrate diffuses from cells into the surrounding culture medium, where it is rapidly used by the NanoLuc Enzyme to produce a luminescent signal. The signal correlates with the number of viable cells, making the assay well suited for cytotoxicity studies.
Tox21 Assay Protocol Summary: The mixture of HepG2 cell suspension and reagents were dispensed at 600cells/6 ul/well in 1536-well tissue culture treated black solid bottom plates using a Multidrop dispenser. After the assay plates were incubated at a 37 C/5% CO2 incubator for 5 hours, 23 nL of compounds dissolved in DMSO, positive and negative controls was transferred to the assay plate by a pintool work station. The plates were incubated at 37 C for 40 hours. The luminescence intensity were measured at 0h, 8h, 16h, 24h, 32h and 40h time points using ViewLux plate reader during compound treatment.
With `Cn1cc[nH]c1=S` the Potency was “inactive”.
For `O=S(=O)(O)c1ccc2cc(O)ccc2c1`, the Potency was “inactive”.
For `Cc1ccc(O)cc1`, the Potency was “inactive”.
With `O=c1cc[nH]c(=S)[nH]1` the Potency was “inactive”.
With `O=C1NC(=O)c2ccccc21` the Potency was “inactive”.
With `COc1ccc2[nH]cc(CCNC(C)=O)c2c1` the Potency was “inactive”.
For `CC(C)[C@@H]1CC[C@@H](C)C[C@H]1O`, the Potency was “inactive”.
For `NNC(=O)c1ccncc1`, the Potency was “inactive”.
With `COC(=O)[C@H](Cc1ccccc1)NC(=O)[C@@H](N)CC(=O)O` (H-Asp-Phe-OMe) the Potency was “inactive”.
With `Cc1cc(=O)[nH]c(=S)[nH]1` the Potency was “inactive”.
With `Cc1ccccc1C(OCCN(C)C)c1ccccc1` (stereo not given) the Potency was “inactive”.
For `CCCCOC(=O)CC(CC(=O)OCCCC)(OC(C)=O)C(=O)OCCCC`, the Potency was “inactive”.
For `O=C(O)CCC(=O)O`, the Potency was “inactive”.
In the case of `CC(O)CO` (stereo not given), the Potency was “inactive”.
For `C[C@]12C=CC(=O)C=C1CC[C@@H]1[C@@H]2[C@@H](O)C[C@@]2(C)[C@H]1CC[C@]2(O)C(=O)CO`, the Potency was “inactive”.
For `Cc1ccc(C)c(OCCCC(C)(C)C(=O)O)c1`, the Potency was “inactive”.
For `CCOc1ccc(NC(=O)CC(C)O)cc1` (stereo not given), the Potency was “inactive”.
With `OCCc1ccccc1` the Potency was “inactive”.
In the case of `OC(Cn1cncn1)(Cn1cncn1)c1ccc(F)cc1F`, the Potency was “inactive”.
In the case of `NC(=O)NC1NC(=O)NC1=O` (stereo not given), the Potency was “inactive”.
With `CCCCCCCCCCCCCCCC(=O)O` the Potency was “inactive”.
In the case of `NS(=O)(=O)c1cc(C(=O)O)c(NCc2ccco2)cc1Cl`, the Potency was “inactive”.
With `O=C(C1CCCCC1)N1CC(=O)N2CCc3ccccc3C2C1` (stereo not given) the Potency was “inactive”.
With `O=NO` the Potency was “inactive”.
In the case of `NC(=O)c1cnccn1`, the Potency was “inactive”.
In the case of `O=C(O)c1[nH]n(-c2ccc(S(=O)(=O)O)cc2)c(=O)c1N=Nc1ccc(S(=O)(=O)O)cc1`, the Potency was “inactive”.
For `Nc1ccc(C(=O)O)cc1`, the Potency was “inactive”.
For `CCC1(c2ccccc2)C(=O)NCNC1=O`, the Potency was “inactive”.
For `Cc1ccc(S(=O)(=O)NC(=O)NN2CCCCCC2)cc1`, the Potency was “inactive”.
In the case of `O=C(O)CS`, the Potency was “inactive”.
With `O=C(O)C(=O)O` the Potency was “inactive”.
For `CC(O)C(=O)O` (stereo not given), the Potency was “inactive”.
For `CCCC(CCC)C(=O)O`, the Potency was “inactive”.
In the case of `Nc1ccc(S(=O)(=O)c2ccc(N)cc2)cc1`, the Potency was “inactive”.
In the case of `CNC[C@H](O)c1cccc(O)c1`, the Potency was “inactive”.
For `O=C(O)CCCCC(=O)O`, the Potency was “inactive”.
For `O=C(c1ccccc1)C(O)c1ccccc1` (stereo not given), the Potency was “inactive”.
In the case of `O=C(O)CCCCCCCC(=O)O`, the Potency was “inactive”.
With `Cc1cc(=O)n(-c2ccccc2)n1C` the Potency was “inactive”.
With `CC(=O)OCC(COC(C)=O)OC(C)=O` the Potency was “inactive”.
